# Only some compounds are listed: those with a hit (about 19% of all), similar ones and a draw of the others.
# TDP1 cell noCPT = qHTS for Inhibitors of human tyrosyl-DNA phosphodiesterase 1 (TDP1): qHTS in cells in absence of CPT; DT40 Tdp1-/- hTDP1 cells, no CPT, ATP luminescence, 48 h; Potency, µM (top dose mostly 46.2 µM), inactives show at the top dose activity change, negative = growth inhibition, usual class: inhibitors; 420,000 tested, 15% active; AID 686978, 2013; note: potency is the fitted concentration of half-maximal effect; nearly all actives have a fitted effect of over 55% in size
#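 Chicken DT40 Tdp1-/- cells complemented with human TDP1, screened without camptothecin (DMSO vehicle only), 400 cells/well. Compounds pin-transferred, cells incubated at 37 °C for at least 48 hr. Growth read as ATP-dependent luminescence (CellTiter-Glo, 30 min at RT).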
# TDP1 cell CPT = growth inhibition of DT40 Tdp1-/-;hTDP1 cells with camptothecin (screen for TDP1 inhibitors) | chicken DT40 Tdp1-/-;hTDP1 cells + 20 nM CPT, ATP luminescence, 48 h | Potency, µM (highest dose often 46.2 µM), inactives show at the highest dose activity change, negative = growth inhibition, actives largely listed as inhibitors | 420,000 tested, 12% active | AID 686979; note: potency is the fitted concentration of half-maximal effect; nearly all actives have a fitted effect of over 55% in size
#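 Chicken DT40 Tdp1-/- cells complemented with human TDP1, 400 cells/well, exposed to compounds plus 20 nM camptothecin for at least 48 h at 37 C; viability read as ATP content by CellTiter-Glo luminescence.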
# IL-1B inflam inh = inflammasome signaling inhibition, IL-1 beta readout; 360,000 tested, 4.7% active; THP-1 LPS/ATP IL-1B secretion, AlphaLISA, 16 h; active compounds read low; activity change, % at 57.5 µM; in the data active = activity change below about -50%; inconclusive = mostly about -30% to -49%
#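 THP-1 cells pretreated 1 hr with compounds (up to 57.5 uM final), then stimulated with LPS (250 ng/mL final) plus ATP (1.25 mM final); secreted IL-1B measured by AlphaLISA after 16 hr, decreased signal indicating inhibition.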
# HT1080 IDH1KD tx = toxicity to HT-1080 IDH1 knockdown cells (counter line); HT-1080 IDH1 knockdown viability, ATP luminescence, 48 h; 360,000 tested, 2% active; Potency, µM (doses to about 46.1 µM), without a hit: at the highest dose activity, negative = toxicity, most hits filed as cytotoxic;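 note: potency is the fitted concentration of half-maximal effect; 0% = DMSO wells and -100% = cell-free medium wells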
#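 Viability of IDH1-knockdown HT-1080 fibrosarcoma cells was assessed by CellTiter-Glo after 48 h at 37 °C with titrated compound; concentration-effect curves were classified by fit quality and response size.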
# HT1080-NT tox = kills 2HG-producing HT-1080-NT fibrosarcoma cells. Potency, µM (series often up to 46.1 µM), inactives show at the top dose activity, negative = less viability, hits mostly cytotoxic. HT-1080-NT fibrosarcoma viability, CellTiter-Glo ATP luminescence, 48 h. 360,000 tested, 1.6% active;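 note: NT is the 2HG producing partner of a matched IDH1 knockdown line; potency is the fitted concentration of half-maximal effect; 0% = DMSO-treated cells and -100% = media-only wells without cells; nearly all actives have a fitted effect of over 55% in size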
#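 HT-1080-NT fibrosarcoma cells (2HG-overproducing), 750 cells/well in RPMI with 5% FBS, dosed after 2 h and incubated 48 h at 37C. CellTiter-Glo luminescence normalized to DMSO and no-cell wells; concentration-response curves fitted and classed.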
# * marks the source's active call; other numbers are inactive results; ? = inconclusive; . = no result given; [ ] = dose if it differs, or a comment. Unless noted, calls come from the whole dose curve; as a rule, active = well fitted curve in the direction sought with a large enough effect; inconclusive = small, poorly fitted or top-dose-only effect, or another doubt; inactive = no such curve, though single readings can be large; an effect the other way counts as inactive or inconclusive. Unless noted, % is set by controls: 0 for no effect and ±100 for the full control effect.
SMILES,TDP1 cell noCPT,TDP1 cell CPT,IL-1B inflam inh,HT1080 IDH1KD tx,HT1080-NT tox
O=C(CSc1nc2[nH]ncc2c(=O)n1-c1ccccc1)c1ccc2c(c1)OCCO2,?,?,-54*,-5%,-25%
O=C(CCS(=O)(=O)c1ccc(Cl)cc1)N1CCN(c2ccc(F)cc2)CC1,18µM*,15µM*,-21,-2%,-3%
CSCc1nc2scc(-c3ccccc3)c2c(=O)[nH]1,0%,0%,-3,1%,-2%
Cc1cc(Oc2nc3c(C)cccn3c(=O)c2/C=C(\C#N)S(=O)(=O)c2ccc(Cl)cc2)ccc1Cl,23µM*,?,-10,0%,0%
Cc1cn2c(=O)cc(COC(=O)c3cccc(NC(=O)c4ccccc4C)c3)nc2s1,-22%,5%,.,.,.
O=C(Nc1cccc(C(=O)OCc2cc(=O)n3c4c(sc3n2)CCCC4)c1)c1ccc(Cl)cc1,-20%,?,.,.,.
CC1=C(C(=O)OCc2ccccc2)C(c2ccccc2Br)NC(=O)N1 (stereo not given),?,-2%,-72*,-27%,-23%
COc1cccc(-n2c(Cc3cc(=O)[nH]c(=O)[nH]3)nnc2SCc2cccc(C(F)(F)F)c2)c1,13%,-4%,-1,7%,3%
Nc1[nH]c(C(=O)c2ccccc2)c(-c2ccccc2Cl)c1C(=O)c1ccccc1,?,?,11,-16%,-20%
CCC(CO)NCC(O)COCc1ccc2c(c1)OCO2 (stereo not given),?,1%,2,6%,6%
COc1ccc(C(CNC(=O)COc2ccccc2C)N2CCOCC2)cc1 (stereo not given),16µM*,21µM*,0,12%,1%
CCN(CC)c1ncn(Cc2c(Cl)cccc2Cl)c2ncnc1-2,15µM*,?,-7,?,-28%
O=C(c1ccc(Cl)nc1)c1cccs1,-9%,2%,10,21%,13%
CCN(CC(=O)Nc1ccc(OC)cc1)CC(=O)N1CC(=O)Nc2ccccc21,-6%,1%,-3,0%,2%
COCCCNC(=O)c1ccc(OC)c(OC2CCN(C(C)C)CC2)c1,5%,-1%,0,1%,0%
O=C(N/N=C/c1ccc([N+](=O)[O-])cc1)c1ccccc1OCc1ccccc1,?,-15%,21,-10%,-13%
COC(=O)C1=C(C)N(Cc2ccccc2)C(=NCCc2cccnc2)N[C@H]1c1ccccc1,21µM*,12µM*,-58*,-17%,?
Clc1ccccc1/C=C/C=N/Nc1nc(N2CCOCC2)nc(N2CCOCC2)n1,23µM*,23µM*,-16,-17%,-1%
COC(=O)CSc1ncc2c(n1)-c1ccccc1N(Cc1cccc(F)c1)S2(=O)=O,4%,11%,.,.,.
COc1cc(OCC(=O)NC(C)C)cc2c1C(=O)O[C@@H](C)CCCC(=O)CCCCC2,21µM*,?,-11,?,-6%
CCC(C)(C)C(=O)Nc1ncc(S(=O)(=O)c2ccc([N+](=O)[O-])cc2)s1,?,?,58,-27%,-16%
O=C(c1cc2ccccc2o1)N1CCN=C1SCc1cccnc1,-26%,-23%,-58*,23%,30%
COc1ccc([N+](=O)[O-])c(OC)c1C(=O)NC(=O)Nc1c(F)cc(F)cc1F,-15%,-3%,.,1%,11%
O=C(O)C(S)[C@@H](S)C(=O)O (stereo not given in full),-1%,-11%,.,.,.
NS(=O)(=O)c1ccc(NC(=O)COC(=O)CCNC(=O)NC23CC4CC(CC(C4)C2)C3)cc1,-4%,0%,-8,-2%,-17%
SMILES,TDP1 cell noCPT,TDP1 cell CPT,IL-1B inflam inh,HT1080 IDH1KD tx,HT1080-NT tox
C=COCCNC(=O)C1CC(=O)N(c2ccc(C)cc2)C1 (stereo not given),2%,-4%,17,6%,10%
CC(C)c1ccc(C2Sc3ccccc3NC3=C2C(=O)c2ccccc23)cc1 (stereo not given),16µM*,16µM*,.,.,.
COC(=O)[C@]1(Cc2ccccc2)N[C@H](c2ccc(-c3cccc(Cl)c3)c(OC)c2)[C@@H]2C(=O)N(C)C(=O)[C@@H]21,10µM*,13µM*,?,-22%,-11%
COc1ccc(/C=C/c2ccc(=O)n(Cc3ccccc3)n2)cc1,?,?,-156*,?,-16%
Cc1ccnc2ncccc12,-12%,-25%,.,.,.
Cc1ccc(-n2nnnc2C(Cl)(Cl)c2nnnn2-c2ccc(C)cc2)cc1,2.6µM*,2.9µM*,-78*,5.6µM*,?
CCn1c(=NC(=O)CSC(C)=O)sc2cc(F)ccc21,18µM*,?,-14,-10%,-10%
O=C(N/N=C/c1ccccc1O)C(=O)N1CCCCCC1,?,?,164,8.2µM*,?
COc1ccc(-c2cc(C3CCN(C(=O)OC(C)(C)C)CC3)[nH]n2)cc1,?,?,-84*,-10%,-7%
O=C(Nc1nc2ccc(F)cc2s1)C1=NN(c2ccccc2)C(=O)CC1,2%,-6%,55,0%,-2%
COc1ccccc1/C=C/C(=O)NCC(=O)N=Nc1c(O)[nH]c2ccccc12,?,-13%,-5,9%,1%
C(=C\c1nc(-c2ccccc2)no1)/c1ccccc1,8%,-30%,-18,2%,20%
Fc1cccc(NC(=S)NCCc2ccccc2)c1,21µM*,?,-10,-24%,-7%
COc1ccc(/C=N/NC(=O)c2ccncc2)c(OC)c1,8%,7%,30,14%,-1%
Cc1cccc(/C=C/c2onc(C)c2S(=O)(=O)N2CCC(C(=O)N3CCC(C)CC3)CC2)c1,18µM*,18µM*,-22,9%,24%
COCCN(C(=O)COC(=O)c1cc(C)oc1C)c1c(N)n(Cc2ccccc2)c(=O)[nH]c1=O,1%,-5%,10,9%,5%
Cc1ccc2c(CN3CCN(Cc4ccccc4Cl)CC3)cc(=O)oc2c1,23µM*,16µM*,.,.,.
CCN1CCN(C(=O)c2ccccc2N(Cc2ccccc2)S(C)(=O)=O)CC1,1%,-9%,19,4%,7%
CCCCn1c2ccccc2c2nnc(SCCN3CCCCC3)nc21,16µM*,?,-10,1%,-3%
CCCNC(=O)c1cc(C2CCCCN2C(=O)c2ccccc2)on1 (stereo not given),-24%,-24%,36,12%,?
O=C(Nc1cccc(C(F)(F)F)c1)C1CCCN(S(=O)(=O)c2cnc[nH]2)C1 (stereo not given),-30%,-24%,15,-9%,-7%
